Data on 35 compounds can be found in PubChem BioAssay AID540317 (National Center for Advancing Translational Sciences (NCATS), 2011).

About 2,200 (0.56%) of roughly 390,000 compounds were called active. Another 3% or so got no clear call; they are omitted. The call rests on the fitted dose curve; in most records, active means well fitted inhibition curve with a large enough effect; inconclusive means small, poorly fitted or top-dose-only effect; inactive means no such curve, though single readings can be large or run the other way. Shown is part of a subset that was picked to be rich in actives. Where a call stands in place of a potency, no number is given.
Potency means the concentration at half of the fitted maximal effect.

In the test the target is Chromobox protein homolog 1 (Homo sapiens) (UniProt P83916). The test can be described thus: HTS for Inhibitors of HP1-beta Chromodomain Interactions with Methylated Histone Tails. Further: nearly all actives have a fitted effect of over 70% in size. The conditions noted are these: AlphaScreen HP1-beta / biotin-H3K9me3 peptide binding; series mostly up to 114 µM. The text has this: As our understanding of epigenetics expands, it is becoming clear that players in this field are potential targets for drug development. This area of epigenetic therapy has established applications for the treatment of cancer and neurological diseases. We have been involved in this field for a number of years and have performed high-throughput screens to identify the first small molecule inhibitors of protein methyltransferases. These methyltransferases target multiple substrates, and thus regulate many arms of an epigenetic pathway. The methylation of different substrates often generates docking sites for effector proteins that harbor binding domains (chromo, tudor, PHD, MBT and ANK repeats). It has been proposed that the binding sites generated for different proteins by these post-translational modifcations mediate downstream effects on chromatin. Consistent with this theory, di- and tri-methylation of histone H3K9 facilitates the binding of heterochromatin protein HP1. The HP1 protein harbors a chromodomain that is responsible for the methyl-dependent interaction between HP1 and lysine 9 of histone H3. HP1 was first described in flies as a heterochromatin associated protein that can regulate gene silencing. It harbors a chromodomain that binds H3K9me3. In addition, it harbors a chromoshadow domain that interacts with a large number of proteins that are involved in heterochromatin formation and gene repression. There are three highly related HP1 isoforms. All three variants are associated with pericentric heterochromatin and it is not clear whether they have specific or redundant functions. MPP8 is also involved in the repression of gene in euchromatic regions (unpublished data) and like HP1 its chromodomain binds H3K9me3. MPP8 harbors an ankyrin repeat region that is likely involved in binding and recruiting interacting proteins with transcriptional repressive function, much like the chromoshadow domain of HP1 does. We hypothesize that by inhibiting specific protein-protein interactions we will be able to develop compounds that block a single arm of an epigenetic pathway. The specificity attained by blocking a single protein-protein interaction will be far greater than that attained by blocking the enzyme that regulates one of many interactions. Low-affinity protein-protein interactions (Kd in the single- to double-digit micromolar range) such as those discussed here have been very difficult to assay by traditional techniques such as fluorescence polarization or fluorescence resonance energy transfer. We have developed a sensitive chemiluminescence-based assay (Quinn, et al. 2009), which serves as the starting point for this project. The following is a validation assay to identify lead compounds that can block methyl-dependent protein-protein interactions (specifically HP1-beta), which can be used as probes to analyze these methyl-driven interactions and perhaps even developed into targeted epigenetic therapies. NIH Chemical Genomics Center [NCGC] NIH Molecular Libraries Probe Centers Network [MLPCN] MLPCN Grant: DA031087 Assay Submitter (PI): Mark Bedford, University of Texas, Medical Anderson Cancer Center, TX
Chromobox protein homolog 1 (Homo sapiens), sequence (P83916 whole entry, looked up): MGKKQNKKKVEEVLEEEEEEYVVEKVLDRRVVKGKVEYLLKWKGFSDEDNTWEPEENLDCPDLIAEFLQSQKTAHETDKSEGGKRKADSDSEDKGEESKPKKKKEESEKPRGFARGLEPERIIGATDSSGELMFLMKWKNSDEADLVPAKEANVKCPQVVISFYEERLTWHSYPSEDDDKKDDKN
To each well, 2 uL of HP1-beta protein (final 50 nM) and 1 uL biotinylated histone peptide trimethylated at Lys9 [b-H3(1-18)K9me3] (final 50 nM) was added in 1x PBS buffer, pH 7.4, containing 0.01% Tween-20 using a nanoliter dispenser. Formation of a protein-peptide complex proceeded at room temperature for 30 min. A Kalypsys pin-tool was employed to transfer 23 nL of library compound solution in DMSO to each well. Aurintricarboxylic acid (ATA) was used as an intraplate control with a 12-point titration in duplicate. Following a 30 min incubation of the protein-peptide complex with compounds at room temperature, a mixture of 40 ug/mL each streptavidin-coated donor and nickel chelate acceptor AlphaScreen beads (final 10 ug/mL) was added in a 1 uL dispense for a final volume of 4 uL. […]
Background: Bead proximity is the source of the signal in Alpha formats.
For `COc1ccc(N2C(=O)/C(=C/c3ccco3)C(=O)NC2=S)cc1`, the Potency is 14.1 µM (active).
Turning to `CCc1ccccc1NC(=O)c1sc2nc3c(cc2c1N)CN(Cc1ccccc1)CC3`, the Potency entry was “inactive”.
As to `COc1ccccc1CN1CCN(C(=O)Cc2ccccc2)CC1`, the Potency was 14.1 µM (active).
The value for `CC(=O)c1ccc(OC(=O)N2CCOCC2)cc1` was “inactive”.
The value for `CCOc1ccc(S(=O)(=O)NCc2ccc3c(c2)OCO3)cc1C` was “inactive”; that for `COc1cc(Cl)ccc1Nc1ncc(C(=O)N2CCN(c3ccccc3OC)CC2)c2ccccc12` was “inactive”; that for `C[C@H]1CN([C@@H](C)CO)C(=O)Cc2cc(NC(=O)Cc3ccccc3)ccc2O[C@H]1CN(C)S(=O)(=O)c1cccs1` was “inactive”.
`O=C(O)c1cc[c]([Sb](=[O])([OH])[OH])cc1[N+](=O)[O-]`: the Potency is 0.794 µM (active).
For `CN(C(=O)CSc1nc2ccc(NC(=O)COc3ccccc3)cc2s1)c1ccccc1` the value was “inactive”; for `Cc1cc2n(n1)C(c1cc(C(C)(C)C)c(O)cc1O)Nc1ccccc1-2` (stereo not given), “inactive”.
For `O=C(COc1ccccc1Cl)Nc1ccc2nc(SCC(=O)N3CCCC3)sc2c1`, the Potency entry was “inactive”.
Turning to `Cc1cc(C)c2c(c1)NP(=S)(c1ccccc1)N2` (stereo not given), the Potency is 50.1 µM (active).
Regarding `Cc1ccsc1/C=N/NC(=O)Cc1cc(=O)[nH][nH]1`, the Potency entry was “inactive”.
For `c1ccc(CCNC2CCCCCC2)cc1`, the Potency entry was “inactive”.
As for `O=C(Cc1ccccc1[N+](=O)[O-])N1CCN(Cc2ccc3c(c2)OCO3)CC1`, the Potency result was “inactive”.
For the compound `COc1ccc(CNC(=O)c2cc3c(-c4ccccc4F)nn(C)c3s2)c(OC)c1`, the Potency entry was “inactive”.
Turning to `O=C(CSc1ccccc1)Nc1ccc(C(=O)Nc2cccc(O)c2)cc1`, the Potency result was “inactive”.
The value for `Brc1cc(Br)c(Oc2cc(Br)c(Br)cc2Br)cc1Br` was “inactive”; that for `O=C(Cc1ccccc1)N1CCN(C2CCCCCC2)CC1` was 79.4 µM (active).
Regarding `Cc1ccc2c(c1)C1CN(C)CCC1N2C(=O)c1ccccc1NS(=O)(=O)c1ccc(F)cc1C` (stereo not given), the Potency entry was “inactive”.
`COc1cccc(N2C(=O)NC(=O)/C(=C\c3ccc([N+](=O)[O-])s3)C2=O)c1`: the Potency is 31.6 µM (active).
`O=C(c1ccccc1[N+](=O)[O-])N1CCC2(CC1)OCCO2`: the Potency result is “inactive”.
For the compound `CCOC(=O)CNC(=O)N1c2ccccc2Sc2ccccc21`, the Potency result is “inactive”.
In the case of `O=C(O)C1CSC(c2cccnc2)N1` (stereo not given), the Potency was 17.8 µM (active).
With `CCn1cc2nc(SCc3ccccc3Cl)n(CCc3ccccc3)c(=O)c2n1`, the Potency result was “inactive”.
As to `CCN(CC)c1ccc(C2C(C(N)=O)=C(C)Nc3nc(SCc4ccccc4)nn32)cc1` (stereo not given), the Potency result is “inactive”.
The value for `CCc1ccc(C2C(C#N)=C(N)Oc3n[nH]c(CC(=O)OC)c32)cc1` (stereo not given) was “inactive”; that for `Nc1nc(NC(=O)/C=C/c2ccc(F)cc2)nn1-c1ccccc1` was “inactive”; that for `O=c1c2ccccc2ccc2ccc(P(=O)(O)O)cc12` was “inactive”.
Take `O=C(OCC(=O)c1cccs1)C1=COCCO1`: the Potency entry was “inactive”.
In the case of `CCOCCCNC(=O)c1c(NC(=O)c2nc(SC)ncc2Cl)sc2c1CCCC2`, the Potency entry is “inactive”.
For `O=C(Cc1ccc(Cl)cc1)NCCN1CCN(C(=O)Cc2ccc(Cl)cc2)CC1` the value was “inactive”.
For `O=c1[nH]c(=S)[nH]c(O)c1/C=C1\C=Nc2ccccc21` the value was “inactive”.
Turning to `C=CCOC(=O)c1ccccc1C(=O)OCC=C`, the Potency entry is “inactive”.
Regarding `c1ccc(CC2CCCCN2)cc1` (stereo not given), the Potency result is “inactive”.
